aSyn UTR act – Activators via SNCA 5'UTR binding, MLPCN; 7.1% of 300,000 active; alpha-synuclein 5'UTR reporter, activators screen; activity score, % (tested at 7.5 µM), hits read low; in the data active = activity score below about -60%
Numbers without * were called inactive. These entries were drawn from the full list.

SMILES	aSyn UTR act
Cc1ccc(CN2C3CCCC2CC(NC(=O)Nc2cccc(F)c2)C3)cc1 (stereo not drawn)	-98.7*
CN1C(=O)C(=Cc2ccc(OCCN(C)c3ccccn3)cc2)C(=O)N(C)C1=O	-82.1*
C#CCOc1cc(C2C3=C(COC3=O)Nc3cc4c(cc32)OCO4)ccc1OC (stereo not drawn)	77.8
NC(N)=N/N=C/c1ccc(N(c2ccccc2)c2ccccc2)cc1	137.8
O=C1NC(=O)N(Cc2ccco2)C(=O)/C1=C/C=C/c1ccco1	-288.4*
C=CCN1C(=O)NC(=O)/C(=C/c2ccc(OC)c(COc3ccc(NC(C)=O)cc3)c2)C1=O	-63.8*
CC1(C)CN=C(NCc2ccccc2Cl)S1	-91.9*
C=CCN1C(=O)NC(=O)/C(=C/C=C/c2ccccc2)C1=O	-69.5*
C=C(C=O)CC1CC(O)[C@]2(C)OC3CC4OC5C[C@]6(C)O[C@]7(C)CCC8OC9C[C@]%10(C)OC%11C(C)=CC(=O)OC%11CC%10OC9C[C@@H](C)C8OC7CC6O[C@]5(C)CC5OC5C4OC3CC2O1 (stereo partly drawn)	114.2
CC1(C)C[C@H]2C=C(C=O)[C@]3(C=O)C[C@]3(C)[C@H]2C1	116.9
C[N+]1=C(/C=C/Nc2ccccc2)C(C)(C)c2ccccc21	-93.1*
Cc1ccc2nc3c(cc2c1)CC1(C(=O)N(C)C(=O)N(C)C1=O)C1COCCN31 (stereo not drawn)	-63.1*
O=Cc1cn(Cc2cccc(F)c2)c2ccccc12	52.4
COc1ccc(/C=C/C2=CCN(C)CC2)cc1	-78.7*
Cc1nc2c(=O)n(C)c(=O)nc-2n(C)n1	114.8
C=C1C(=O)O[C@@H]2C[C@@H](C)[C@@H]3C=CC(=O)[C@@]3(C)[C@@H](O)[C@H]12	119.0
COC(=O)c1ccc(CC(C(=O)c2ccccc2)N(C)C)cc1 (stereo not drawn)	-153.9*
NC(=O)c1cn(C2OC(CO)C(O)C2O)c2ncnc(N)c12 (stereo not drawn)	105.8
Cc1cccc(Cn2cc(C=O)c3ccccc32)c1	67.6
C[C@@H]1O[C@@H](O[C@H]2C[C@@H](O)[C@]3(CO)[C@H]4[C@H](O)C[C@]5(C)[C@@H](C6COC(=O)C6)CC[C@]5(O)[C@@H]4CC[C@]3(O)C2)[C@H](O)[C@H](O)[C@H]1O (stereo partly drawn)	114.9
CCc1ccc(-c2nn(Cc3ccccc3)cc2C=O)cc1	-140.0*
O=[N+]([O-])c1ccc(NC2CCCC2)c2ccncc12	58.0
COc1cccc(C2=NOC(C(=O)N3CCC4(CC3)OCCO4)C2)c1 (stereo not drawn)	-105.4*
CN1C(=O)C(=Cc2ccc(OCC(=O)Nc3ccccc3)cc2)C(=O)N(C)C1=O	-77.7*
Nc1ccc2c(c1)Cc1ccccc1-2	-174.6*
C=C1[C@@H](C)[C@H]2[C@H](Cc3ccccc3)NC(=O)[C@]23OC(=O)/C=C/[C@H](O)CCC[C@@H](C)C/C=C/[C@H]3[C@@H]1O	108.9
O=c1c2ccccc2[nH]c(=S)n1-c1ccc2c(c1)OCCO2	-105.4*
Nc1ccccc1C(=O)OCc1ccc([N+](=O)[O-])cc1	-82.6*
O=C(C1CC(c2ccc(Cl)c(Cl)c2)=NO1)N1CCC2(CC1)OCCO2 (stereo not drawn)	-130.9*
COc1ccc(C(=O)N/N=C/C23CC[C@@H](O)CC2(O)CC[C@@H]2[C@@H]3CCC3(C)C(C4=CC(=O)OC4)CCC23O)cc1 (stereo partly drawn)	88.5
